High-throughput results deposited in PubChem by National Center for Advancing Translational Sciences (NCATS).
This excerpt belongs to a sample that is enriched for hits.
Pf Dd2 growth = qHTS Primary assay for Inhibitors of Plasmodium falciparum Dd2 growth in vitro | P. falciparum Dd2 growth, SYBR Green, 72 h | Potency, µM (titrated, usually from 28.9 µM), without a hit: at the highest dose activity, negative = inhibition, actives largely listed as inhibitors | actives 4.3% (n = 120,000); active means well fitted inhibition curve with a large enough effect;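 further: plate controls were DMSO vehicle for no effect and reference drug for full effect; nearly all actives have a fitted effect of over 65% in size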
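Infected erythrocytes (Dd2, 0.3% parasitemia, 2.5% hematocrit final) are added to compound in RPMI-1640/Albumax II medium, grown 72 h at 37C in low oxygen, then lysed with saponin/Triton-X containing SYBR Green and read by fluorescence.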
* hit, by the source's call; i = inactive; [ ] = remark or other dose. Potency means the concentration at half of the fitted maximal effect.

SMILES	Pf Dd2 growth
CCOC(=O)c1cnc2cc(Cl)c(OC)cc2c1Nc1ccc(Br)cc1C	8.1%
CCc1ccc(N2CC(c3noc(-c4cc(Cl)ccc4F)n3)CC2=O)cc1 (stereo not drawn)	4.2%
COc1ccccc1C(=O)Nc1c(C(=O)Nc2cc(Cl)ccc2C)sc2nc(C)cc(C)c12	1.6%
Cc1ccc(C(=O)N2CCc3cc(CNS(=O)(=O)c4cccs4)ccc32)cc1	8.91µM*
CC(=O)N1CC2(CCCN(Cc3cccnc3)C2)Cc2ccccc21 (stereo not drawn)	2.4%
O=C(Cn1nc2n(c1=O)CCCCC2)NCc1ccccc1Br	-22.6%
O=C(NCc1cccnc1)C1CCc2nnc(-c3ccc(Cl)nc3)n21 (stereo not drawn)	12.3%
COCCNc1ncc(-c2cccc(NC(C)=O)c2)c2c1OCC2	32.0%[44.1 µM]
COCCN1C(=O)[C@H]2CN(Cc3ccc(OC)cc3OC)C[C@H]2C1=O	i
Cn1cccc1C(=O)N1CCCN(S(=O)(=O)c2ccccc2)CCC(=O)NCC1	-10.7%
CC(=O)N1CCCC2(C1)C(=NC1CCCC1)NC(=O)N2c1cc(F)cc(F)c1 (stereo not drawn)	-13.3%
CNC(=O)[C@@H]1CN(C(=O)c2ccc(OC)nc2OC)C[C@H]1c1n[nH]c(C)n1	8.7%
COCC1CN(C(C)=O)CC12CCN(Cc1cccc(C(F)(F)F)c1)CC2 (stereo not drawn)	-22.1%
COc1ccc(Nc2cc(C(=O)NCCCN(C)C3CCCCC3)c3ccccc3n2)c(OC)c1	8.91µM*
c1csc(CN2CCC(Oc3ccccc3-c3nc(-c4cnccn4)no3)C2)c1 (stereo not drawn)	5.62µM*
CC(=O)Nc1ccc(C(=O)NC[C@@H]2C=C(C)[C@H](CC(=O)NCc3ccc(C#N)cc3)C[C@H]2C(C)C)cc1	i
Cc1nc(C)c(C(=O)N2CCCC(Cc3noc(-c4cnccn4)n3)C2)s1 (stereo not drawn)	-10.1%
CCn1cc(C(=O)NCc2ccccc2OC)c(=O)c2cc(S(=O)(=O)N3CCCCC3)ccc21	10µM*
CCC(=O)N1CCCC(Cc2nncn2-c2ccccc2)C1 (stereo not drawn)	0.0%
O=C(Cc1ccc(F)cc1)N1CC(F)(F)C[C@H]1c1nc(C2CC2)no1	-7.5%
CCN1c2cc(C(=O)Nc3ccc(Cl)c(C)c3)ccc2C(=O)N2CCCCCC21 (stereo not drawn)	6.31µM*
CCN(CC1CCOCC1)C(=O)Cc1cnc2c(C)cccn12	-15.7%
Cc1ccc(C(=O)N2CCC(Oc3ccccc3-c3nc(-c4ccncc4)no3)C2)cn1 (stereo not drawn)	i
O=C(c1ccncc1)N1CCC2(CC1)CC(N1CCCC1)CCO2 (stereo not drawn)	37.9%
COc1cccc(-n2c(=O)c3c4c(sc3n(Cc3ccc(F)cc3Cl)c2=O)CCCC4)c1	12.7%
SMILES	Pf Dd2 growth
CCOCCCNC(=O)N1CCOc2ccc(CN3CCc4ccccc4C3)cc2C1	-5.0%
CCCCCNC(=O)CC(c1cccc(OC)c1OC)c1c[nH]c2c(CC)cccc12 (stereo not drawn)	-21.5%
Cc1ccc(N2Cc3c(ncnc3N3CCN(C)CC3)N(C)CC2=O)cc1	-22.9%
CCS(=O)(=O)N1CCC(Cc2nncn2C)C1 (stereo not drawn)	32.1%
NC(=O)COC[C@@H]1CN(C(=O)CC2CCCCC2)C[C@H]1c1ccncc1	2.4%
CCOc1ccc(C2C(C(=O)Nc3ccccc3OC)=C(C)Nc3c(C(=O)Nc4cccc(C)c4)cnn32)cc1 (stereo not drawn)	3.98µM*
COc1cc(NC(=O)c2nn(C)c3c2CS(=O)(=O)c2ccccc2-3)cc(OC)c1	-20.6%
Cc1ccc(C)c(CN2CCC(CNC(=O)c3occc3C)C2)c1 (stereo not drawn)	-6.7%
CCC1(N2CCN(C(=O)c3ccccc3OC(F)(F)F)CC2)CCN(S(C)(=O)=O)C1 (stereo not drawn)	-26.2%
CN(C)C(=O)N1CCC2(CC1)CN(C(=O)c1cccc3[nH]ccc13)Cc1ccccc1O2	-27.5%
COCc1nc2nc(-c3ccccc3)c(-c3ccc(O)c(F)c3)cc2n1C	-1.3%[44.1 µM]
O=C1CC2(CCN(Cc3ccc(C(F)(F)F)cc3)CC2)Oc2cc(Cl)ccc21	i
CC1=C[C@@H](CNC(=O)CC(C)(C)CC(=O)O)[C@H](C(C)C)C[C@H]1Cc1nc2ccc(C)cc2[nH]1	8.91µM*
O=C(C1CCCN1)N1CCN(Cc2ccc(=O)n(CC3CC3)c2)CC1 (stereo not drawn)	-20.6%
COc1ccc(C(=O)c2sc(Nc3ccccc3)nc2N)cc1	8.91µM*
COc1ccccc1CCC(=O)N1C[C@@H](C)[C@](O)(C2CC2)C1	-13.9%
O=C(Nc1ccccc1)N1CCC(Oc2ccccc2-c2nc(-c3cnccn3)no2)C1 (stereo not drawn)	i
COc1cc(-c2ccc(C(F)(F)F)cn2)cc2c1OCCNC2	-11.1%
CC(C)CN(C1CCOCC1)C1CN(S(=O)(=O)c2ccc(F)cc2)C1	-12.7%
Cc1cc(-c2cnc3[nH]cc(CC(=O)NCc4cccnc4)c3c2)ccn1	i
Cc1nc2n(c1C(=O)NCCc1ccccc1)CCC(Nc1cccnc1)C2 (stereo not drawn)	i
Cc1cccc(C(=O)N2CCc3cc(CNC(=O)CSc4ccccc4)ccc32)c1	i
O=C(Cn1ncc2c3ccccc3n(Cc3ccccc3F)c2c1=O)N1CCCCCC1	10µM*
Cc1cc(C)n(CCc2nc3c4ccccc4nc(SCc4ccc(F)cc4)n3n2)n1	-8.3%
CC(C)Oc1ccc(C(=O)NCC(c2ccc(N(C)C)cc2)N2CCCC2)cc1 (stereo not drawn)	10µM*
SMILES	Pf Dd2 growth
Cc1cccc(CNC(=O)c2oc3c(c2C)-c2nn(Cc4cccc(Cl)c4)cc2CC3)c1	-5.3%
Cn1nnc(-c2cccc(NC(=O)Cn3nc4c(cc3=O)CCCC4)c2)n1	-17.1%
Cc1cccc(C(=O)N2CCCN(C(=O)C3CC3)C(c3ccccc3)CC(=O)NCC2)c1 (stereo not drawn)	i
CC1=C(C(=O)Nc2ccccc2)C(c2ccccc2Cl)n2ncc(C(=O)Nc3cccc(C)c3)c2N1 (stereo not drawn)	3.16µM*
CCCCN1CCN(C(=O)c2cc(Cl)c(C)c(Cl)c2)CC1=O	-7.1%
CS(=O)(=O)N1CCC(C2CCN(C3CCOCC3)C2)CC1 (stereo not drawn)	-17.7%
COc1cccc([S+](=O)([O-])N2CCC3(CC2)NC(=O)c2ccccc2O3)c1	i
CCc1ccc(C2C(C(=O)Nc3ccccc3OC)=C(C)Nc3c(C(=O)Nc4ccc(C)cc4)cnn32)cc1 (stereo not drawn)	11.2µM*
Cc1ccc(NC(=O)c2nn(C)c3c2CS(=O)(=O)c2ccccc2-3)c(Cl)c1	-1.4%
CC(C)NC(=O)NC[C@H]1OC[C@@H](NCc2cccc(C#N)c2)[C@@H]1O	-18.4%[44.1 µM]
Cc1ccc(Cn2nnc3c(=O)[nH]c(C4CCN(C(=O)Cc5ccccc5F)CC4)nc32)cc1	-27.2%
Cc1ccccc1NC(=O)N1CCC(CCNC(=O)Cc2ccsc2)CC1	-6.2%
Cc1c(C(=O)OCCOc2ccccc2)[nH]c2c1C(=O)CC(c1ccc(C(C)(C)C)cc1)C2 (stereo not drawn)	3.98µM*
CCCn1c(CCC(=O)Nc2cccc(CC)c2)nc2cccnc21	-7.5%
